# This is one part of a sample in which the strongest signals are shown more often than they occur.
# B1: GS13599A-bth-520-23-520 (Bacteroides thetaiotaomicron) (protein)
# chain: SEDTMDRINKDHDHTTSVASRFILADVITSTAFSNASGDINTYASSYIEYEVGVDNQLYYAEVRENEPSSSSTFNNSWNGIYSSLKNARIIIDQCGEGGRDHGNDVTRGMAEVMAAYNCALIADFFGDAPCSQAALVDEKGSPVYMTPKMDTQQEIYTQIISYLDDAIANLQKEDLADVTEQDFLYAGDADKWLKFAYGLKARYTMRLINRSSNKSADYEKVLDYVSKSFTSADDQAAFDIYDSNNINPFYGFYNSRAGFGASTSLGTKLLAYNDPRANRAFFTPIVDKKRSQVAANDPSLVPAPNGSPDQSTSKYGISAFVYAKTAPTLLMSYHELMFLKAEALCRLNRDAEDALKEAVVAGLLNAENSISIAIKELGSGLNTNSSEVITETSAGKYFDDVVKAKYAANPLQETMIQKYLAMWGASGEATETYNDFRRMKGLNENFITLTNPNNSSKFPLRYPYGNSDTAANPEVKAAYGNGDYVYSEPVWWAGGSR
# Assays:
# Experiment in all cases: glycan array binding signal (z-score within array); higher = stronger binding
# Settings in all cases: glycan notation: IUPAC condensed, linker removed
# [1] = target: Fuc(a1-2)Gal(b1-3)[Fuc(a1-4)]GlcNAc(b1-2)Man(a1-3)[Fuc(a1-2)Gal(b1-3)[Fuc(a1-4)]GlcNAc(b1-2)Man(a1-6)]Man(b1-4)GlcNAc(b1-4)[Fuc(a1-6)]GlcNAc(b1-4)[Fuc(a1-6)]GlcNAc
# Outline: (§1)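 Glycan array binding is given as a within-array Z-score, which can be read as non-binding when negative. The arrays, 3228 of them, came from the Consortium for Functional Glycomics database and were retained only where the protein sequence was available. Z-scores were averaged across arrays of the same protein sequence at different concentrations or buffers and across linkers.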
# [2] = target: Fuc(a1-2)Gal(b1-4)GlcNAc(b1-2)Man
# Outline: as §1
# [3] = target: Fuc(a1-2)Gal(b1-4)GlcNAc(b1-2)[Fuc(a1-2)Gal(b1-4)GlcNAc(b1-4)]Man(a1-3)[Fuc(a1-2)Gal(b1-4)GlcNAc(b1-2)Man(a1-6)]Man(b1-4)GlcNAc(b1-4)GlcNAc
# Outline: as §1
# [4] = target: Fuc(a1-2)Gal(b1-4)[Fuc(a1-3)]GlcNAc
# Outline: as §1
# [5] = target: Fuc(a1-2)Gal(b1-4)[Fuc(a1-3)]GlcNAc(b1-3)Gal(b1-4)[Fuc(a1-3)]GlcNAc(b1-3)Gal(b1-4)[Fuc(a1-3)]GlcNAc
# Outline: as §1
# [6] = target: Fuc(a1-2)[Gal(a1-3)]Gal(b1-4)GlcNAc(b1-2)Man
# Outline: as §1
# [7] = target: Fuc(a1-2)[GalNAc(a1-3)]Gal(b1-4)GlcNAc(b1-6)GalNAc
# Outline: as §1
# [8] = target: Fuc(a1-3)[Gal(b1-4)]Glc6S
# Outline: as §1
# [9] = target: Fuc(a1-3)[Gal(b1-4)]GlcNAc(b1-6)[Gal(b1-3)GlcNAc(b1-3)]Gal(b1-4)Glc
# Outline: as §1
# [10] = target: Gal(a1-3)Gal(b1-3)GlcNAc
# Outline: as §1
# [11] = target: Gal(a1-3)GalNAc
# Outline: as §1
# [12] = target: Gal(b1-3)GlcNAc(a1-3)Gal(b1-4)GlcNAc
# Outline: as §1
# [13] = target: Gal(b1-3)GlcNAc(b1-3)Gal(b1-4)GlcNAc(b1-2)[Gal(b1-3)GlcNAc(b1-3)Gal(b1-4)GlcNAc(b1-6)]Man(a1-6)[Gal(b1-3)GlcNAc(b1-3)Gal(b1-4)GlcNAc(b1-2)Man(a1-3)]Man(b1-4)GlcNAc(b1-4)[Fuc(a1-6)]GlcNAc
# Outline: as §1
# [14] = target: Gal(b1-4)Glc
# Outline: as §1
# [15] = target: Gal(b1-4)GlcNAc(a1-6)Gal(b1-4)GlcNAc
# Outline: as §1
# [16] = target: Gal(b1-4)GlcNAc(b1-2)Man
# Outline: as §1
# [17] = target: Gal(b1-4)GlcNAc(b1-2)[Gal(b1-4)GlcNAc(b1-4)]Man(a1-3)[Gal(b1-4)GlcNAc(b1-2)[Gal(b1-4)GlcNAc(b1-6)]Man(a1-6)]Man(b1-4)GlcNAc(b1-4)GlcNAc
# Outline: as §1
# [18] = target: Gal(b1-4)GlcNAc(b1-3)Gal(b1-4)GlcNAc(b1-2)Man(a1-3)[Gal(b1-4)GlcNAc(b1-3)Gal(b1-4)GlcNAc(b1-2)Man(a1-6)]Man(b1-4)GlcNAc(b1-4)GlcNAc
# Outline: as §1
# [19] = target: Gal(b1-4)GlcNAc(b1-3)Gal(b1-4)GlcNAc(b1-2)Man(a1-3)[Gal(b1-4)GlcNAc(b1-3)Gal(b1-4)GlcNAc(b1-2)Man(a1-6)]Man(b1-4)GlcNAc(b1-4)[Fuc(a1-6)]GlcNAc
# Outline: as §1
# [20] = target: Gal(b1-4)GlcNAc(b1-3)Gal(b1-4)GlcNAc(b1-3)Gal(b1-4)GlcNAc(b1-3)Gal(b1-4)GlcNAc(b1-2)Man(a1-3)[Gal(b1-4)GlcNAc(b1-3)Gal(b1-4)GlcNAc(b1-3)Gal(b1-4)GlcNAc(b1-3)Gal(b1-4)GlcNAc(b1-2)Man(a1-6)]Man(b1-4)GlcNAc(b1-4)[Fuc(a1-6)]GlcNAc
# Outline: as §1
# [21] = target: Gal(b1-4)GlcNAc(b1-3)Gal(b1-4)GlcNAc(b1-3)Gal(b1-4)GlcNAc(b1-3)Gal(b1-4)GlcNAc(b1-3)Gal(b1-4)GlcNAc(b1-2)Man(a1-3)[Gal(b1-4)GlcNAc(b1-3)Gal(b1-4)GlcNAc(b1-3)Gal(b1-4)GlcNAc(b1-3)Gal(b1-4)GlcNAc(b1-3)Gal(b1-4)GlcNAc(b1-2)Man(a1-6)]Man(b1-4)GlcNAc(b1-4)GlcNAc
# Outline: as §1
# [22] = target: Gal(b1-4)GlcNAc(b1-3)Gal(b1-4)GlcNAc(b1-3)Gal(b1-4)GlcNAc(b1-3)Gal(b1-4)GlcNAc(b1-3)Gal(b1-4)GlcNAc(b1-2)[Gal(b1-4)GlcNAc(b1-3)Gal(b1-4)GlcNAc(b1-3)Gal(b1-4)GlcNAc(b1-3)Gal(b1-4)GlcNAc(b1-3)Gal(b1-4)GlcNAc(b1-6)]Man(a1-6)[Gal(b1-4)GlcNAc(b1-3)Gal(b1-4)GlcNAc(b1-3)Gal(b1-4)GlcNAc(b1-3)Gal(b1-4)GlcNAc(b1-3)Gal(b1-4)GlcNAc(b1-2)Man(a1-3)]Man(b1-4)GlcNAc(b1-4)[Fuc(a1-6)]GlcNAc
# Outline: as §1
# [23] = target: Gal(b1-4)GlcNAc(b1-3)Gal(b1-4)GlcNAc(b1-3)Gal(b1-4)GlcNAc(b1-3)Gal(b1-4)GlcNAc(b1-3)Gal(b1-4)GlcNAc(b1-3)Gal(b1-4)GlcNAc(b1-2)Man(a1-3)[Gal(b1-4)GlcNAc(b1-3)Gal(b1-4)GlcNAc(b1-3)Gal(b1-4)GlcNAc(b1-3)Gal(b1-4)GlcNAc(b1-3)Gal(b1-4)GlcNAc(b1-3)Gal(b1-4)GlcNAc(b1-2)Man(a1-6)]Man(b1-4)GlcNAc(b1-4)GlcNAc
# Outline: as §1
# [24] = target: Gal3S(b1-4)Glc
# Outline: as §1
# [25] = target: GalNAc3S(b1-4)GlcNAc
# Outline: as §1
# [26] = target: GalNAc3S(b1-4)[Fuc(a1-3)]GlcNAc
# Outline: as §1
# [27] = target: GalNAc4S6S(b1-4)GlcNAc
# Outline: as §1
# [28] = target: GlcA3S(b1-3)Gal(b1-4)GlcNAc(b1-2)Man
# Outline: as §1
# [29] = target: GlcNAc(a1-4)Gal(b1-4)GlcNAc
# Outline: as §1
# [30] = target: GlcNAc(b1-2)Man(a1-3)[GlcNAc(b1-4)][GlcNAc(b1-2)Man(a1-6)]Man(b1-4)GlcNAc(b1-4)GlcNAc
# Outline: as §1
binder,measurement,setting,value
B1,glycan array binding signal (z-score),[1],0.741
same,glycan array binding signal (z-score),[2],-0.841
same,glycan array binding signal (z-score),[3],2.4
same,glycan array binding signal (z-score),[4],0.206
same,glycan array binding signal (z-score),[5],-0.474
same,glycan array binding signal (z-score),[6],-0.234
same,glycan array binding signal (z-score),[7],-1.38
same,glycan array binding signal (z-score),[8],0.474
same,glycan array binding signal (z-score),[9],-0.479
same,glycan array binding signal (z-score),[10],-0.349
same,glycan array binding signal (z-score),[11],-1.08
same,glycan array binding signal (z-score),[12],0.206
same,glycan array binding signal (z-score),[13],2.93
same,glycan array binding signal (z-score),[14],-0.435
same,glycan array binding signal (z-score),[15],-1.2
same,glycan array binding signal (z-score),[16],2.44
same,glycan array binding signal (z-score),[17],-0.453
same,glycan array binding signal (z-score),[18],3.32
same,glycan array binding signal (z-score),[19],1.38
same,glycan array binding signal (z-score),[20],2.46
same,glycan array binding signal (z-score),[21],3.9
same,glycan array binding signal (z-score),[22],7.02
same,glycan array binding signal (z-score),[23],0.294
same,glycan array binding signal (z-score),[24],3.17
same,glycan array binding signal (z-score),[25],0.897
same,glycan array binding signal (z-score),[26],2.41
same,glycan array binding signal (z-score),[27],-1.28
same,glycan array binding signal (z-score),[28],-0.448
same,glycan array binding signal (z-score),[29],-0.237
same,glycan array binding signal (z-score),[30],2.52
